# Assay outcomes as filed in PubChem.
# VP16 counter = VP16 counterscreen qHTS for inhibitors of ROR gamma transcriptional activity. Potency, µM (highest dose often 53.6 µM), for the others: at the top dose activity, negative = inhibition, most hits filed as inhibitors. AID 2546, 2010. Drosophila S2 Gal4-VP16 UAS-luciferase, luminescence, 20 h. 310,000 tested, 3.5% active;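 also: Gal4-VP16 expression switched on by copper sulfate through the metallothionein promoter; potency is read from the fitted curve at half-maximal effect; nearly all actives have a fitted effect of over 50% in size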
# IL-1B inflam inh = qHTS for Inhibitors of Inflammasome Signaling: IL-1-beta AlphaLISA Primary Screen; THP-1 LPS/ATP IL-1B secretion, AlphaLISA, 16 h; active compounds read low; activity change, % at 57.5 µM; 360,000 tested, 4.7% active; AID 743279, 2014; in the data active = activity change below about -50%; inconclusive = mostly about -30% to -49%
#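 Secreted IL-1B measured by AlphaLISA bead assay after 16 h compound exposure of THP-1 cells; compounds (final up to 57.5 uM) added 1 h before LPS (250 ng/mL) and ATP (1.25 mM) stimulation; lower signal means less secretion.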
# DT40 TDP1 no CPT = qHTS for Inhibitors of human tyrosyl-DNA phosphodiesterase 1 (TDP1): qHTS in cells in absence of CPT | 420,000 tested, 15% active | Potency, µM (series often up to 46.2 µM), for the others: top-dose activity change, negative = growth inhibition, hits mostly inhibitors | DT40 Tdp1-/- hTDP1 cells, no CPT, ATP luminescence, 48 h; also: potency is read from the fitted curve at half-maximal effect; nearly all actives have a fitted effect of over 55% in size
#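 Chicken DT40 Tdp1-/- cells complemented with human TDP1, screened without camptothecin (DMSO vehicle only), 400 cells/well. Compounds pin-transferred, cells incubated at 37 °C for at least 48 hr. Growth read as ATP-dependent luminescence (CellTiter-Glo, 30 min at RT).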
# DT40 TDP1 CPT = qHTS for Inhibitors of human tyrosyl-DNA phosphodiesterase 1 (TDP1): qHTS in cells in presence of CPT; 420,000 tested, 12% active; Potency, µM (titrated, usually from 46.2 µM), without a hit: top-dose activity change, negative = growth inhibition, most hits filed as inhibitors; chicken DT40 Tdp1-/-;hTDP1 cells + 20 nM CPT, ATP luminescence, 48 h; also: potency is read from the fitted curve at half-maximal effect; nearly all actives have a fitted effect of over 55% in size
#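 Chicken DT40 Tdp1-/- cells complemented with human TDP1, 400 cells/well, exposed to compounds plus 20 nM camptothecin for at least 48 h at 37 C; viability read as ATP content by CellTiter-Glo luminescence.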
# ELG1 DNA repair = qHTS screen for small molecules that inhibit ELG1-dependent DNA repair in human embryonic kidney (HEK293T) cells expressing luciferase-tagged ELG1; HEK293T ELG1-luciferase reporter, luminescence, 16 h; DNA damage induced by 5-fluorouridine; Potency, µM (highest dose often 46.1 µM), without a hit: top-dose activity change, negative = inhibition, hits mostly inhibitors; 330,000 tested, 2.3% active; AID 504467, 2011; also: potency is read from the fitted curve at half-maximal effect; nearly all actives have a fitted effect of over 55% in size
#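 Cells (2,000 per well) received 5-fluorouridine plus test compound or DMSO and were incubated 16 hr at 37 °C, 5% CO2. Luciferase activity was read by luminescence 30 min after ONE-Glo addition; signal suppression marked inhibition of damage-induced ELG1 function.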
# RORgamma inh = qHTS for inhibitors of ROR gamma transcriptional activity | Drosophila S2 Gal4-RORgamma UAS-luciferase reporter, 20 h | Potency, µM (series often up to 53.6 µM), without a hit: at the top dose activity change, negative = inhibition, actives largely listed as inhibitors | Nuclear receptor ROR-gamma (Mus musculus), P51450 | 310,000 tested, 5.4% active | AID 2551, 2010; also: potency is read from the fitted curve at half-maximal effect; nearly all actives have a fitted effect of over 60% in size
# Target sequence (P51450 whole entry, looked up, the tested form may be a part): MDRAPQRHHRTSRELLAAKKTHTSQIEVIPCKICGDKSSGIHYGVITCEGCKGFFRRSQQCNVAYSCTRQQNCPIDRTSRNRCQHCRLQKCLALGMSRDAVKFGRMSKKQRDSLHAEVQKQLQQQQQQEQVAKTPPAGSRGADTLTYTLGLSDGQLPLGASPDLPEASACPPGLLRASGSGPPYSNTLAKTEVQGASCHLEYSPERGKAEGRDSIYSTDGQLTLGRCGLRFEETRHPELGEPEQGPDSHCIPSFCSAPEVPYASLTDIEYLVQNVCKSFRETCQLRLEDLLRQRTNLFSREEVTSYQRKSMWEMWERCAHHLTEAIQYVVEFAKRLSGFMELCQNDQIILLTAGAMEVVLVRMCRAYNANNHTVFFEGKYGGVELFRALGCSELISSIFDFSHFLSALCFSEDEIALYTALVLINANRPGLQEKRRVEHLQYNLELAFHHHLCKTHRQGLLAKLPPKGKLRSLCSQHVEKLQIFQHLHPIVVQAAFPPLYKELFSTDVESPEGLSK
#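 Schneider cells (Drosophila), stable Gal4 DBD–ROR gamma + UAS-luc; 1 hr cmpd preincubation; Cu2+ induction 700 uM final; 20 hr ambient; luminescence.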
# Starred values were filed as active, the others as inactive; ? = inconclusive; . = no result shown. In the library only some 21% were active in any assay of this set; here they are far more common. Unless noted, calls follow the shape of the dose curve; as a rule, active = well fitted curve in the direction sought with a large enough effect; inconclusive = small, poorly fitted or top-dose-only effect, or another doubt; inactive = no such curve, though single readings can be large; an effect the other way counts as inactive or inconclusive. % is scaled to controls: 0 for no effect and ±100 for the full control effect.
SMILES,VP16 counter,IL-1B inflam inh,DT40 TDP1 no CPT,DT40 TDP1 CPT,ELG1 DNA repair,RORgamma inh
NS(=O)(=O)c1ccc(O)c(NC(=O)c2ccc([N+](=O)[O-])o2)c1,7.1%,-61.0*,?,?,?,1.0%
Cc1cccc(C)c1-n1nnnc1C1(C)CCC(=O)N1Cc1cccs1 (stereo unspecified),.,11.1,?,-21.4%,.,.
CCN(CC)S(=O)(=O)c1ccc(Oc2ccc(S(=O)(=O)N(CC)CC)cc2)cc1,7.08µM*,?,5.8µM*,18.4µM*,?,?
CN(C)CCCN=Cc1c(O)n(Cc2ccccc2)c(=O)c2ccccc12,2.3%,?,6.8%,?,16.3%,-19.7%
COc1ccccc1N(CC(=O)Nc1ccccc1)S(=O)(=O)c1cccs1,.,-4.7,?,-23.0%,-2.1%,.
Cn1nc(C(=O)NCCc2ccc(Cl)cc2)c2c1-c1ccccc1S(=O)(=O)C2,-10.7%,-5.2,29.1µM*,?,?,?
O=C(CSc1c(Cl)cccc1Cl)N1CCC(c2nc3ccccc3s2)CC1,-28.6%,-16.0,20.6µM*,?,?,42.9%
O=C(CNC(=O)c1ccncc1)N/N=C/c1ccc(O)cc1O,-13.7%,5.6,18.4µM*,?,-10.6%,-2.1%
Cc1ccc2c(=O)cc(C(=O)N(Cc3ccc(N(C)C)cc3)C3CCS(=O)(=O)C3)oc2c1 (stereo unspecified),.,.,?,-20.7%,.,.
COc1ccccc1C(=O)N/N=C/c1ccc2c(c1)OCO2,20.9%,-1.0,-14.8%,-2.0%,?,10.0%
CCOC(=O)Nc1ccc2c(c1)N(C(=O)CCN(CC)CC)c1ccccc1S2=O (stereo unspecified),12.6µM*,-100.1*,3.66µM*,2.59µM*,-3.3%,?
CC1(C)CC(=O)C(C2C3=C(CC(C)(C)CC3=O)Oc3ccc4ccccc4c32)C(=O)C1 (stereo unspecified),6.1%,-71.6*,?,7.0%,?,42.0%
CC(C)CCCC(C)CCCC(C)CCCC(C)C(=O)O (stereo unspecified),-13.0%,.,.,.,.,3.5%
N#C/C(=C\c1ccc(OCc2ccccc2)cc1)C(=O)Nc1nc2c(s1)CCN(Cc1ccccc1)C2,3.9%,22.0,20.6µM*,23.1µM*,?,?
O=C(CCC(=O)Nc1cccc([N+](=O)[O-])c1)N/N=C/c1cccs1,-11.5%,20.5,3.7%,-6.3%,2.2%,19.8%
O=C(c1ccccc1)N1CCN(C2CCCCC2)CC1,-1.2%,14.8,?,-7.8%,-3.6%,0.3%
COc1ccccc1CNC(=O)CC(C)C,-0.6%,7.3,?,23.1µM*,18.5%,7.5%
CCn1nc(C(=O)Nc2ccccc2N2CCCC2)c2ccccc2c1=O,.,-62.3*,?,?,?,.
CCc1ccc(-c2csc3[n+]2CCN3C(C)=O)cc1,-0.2%,-9.1,25.9µM*,?,?,-44.3%
CCC(C(=O)NCCc1ccc(OC)c(OC)c1)n1nc(C)c2sc3ccccc3c2c1=O (stereo unspecified),.,.,8.2µM*,9.2µM*,.,.
CN(C)c1ccc(S(=O)(=O)N2CCCCC2)cc1NC(=O)CCNC(=O)c1ccc(Cl)cc1,.,-15.4,-5.8%,-19.8%,2.2%,.
CC(=O)c1cccc(-n2c(=O)c3c4c(sc3n(Cc3cccc(C)c3)c2=O)CN(C(C)=O)CC4)c1,.,.,14.6µM*,16.4µM*,.,.
Cc1nc2cc(NCc3cc([N+](=O)[O-])ccc3O)ccc2n1Cc1ccccc1,-12.9%,16.5,?,-29.0%,-3.7%,-14.5%
Cc1cc(C)c2cc(CN(CCCN(C)C)C(=S)NCc3ccccc3)c(=O)[nH]c2c1,?,-73.3*,?,20.6µM*,?,?
CCC(C)c1ccc(NC(=O)CC(C)=O)cc1 (stereo unspecified),?,0.0,-20.1%,-21.9%,?,?
